Source: PubChem BioAssay AID1543 (National Center for Advancing Translational Sciences (NCATS), 2009)
Inconclusive results are not listed. A call without a number means that no potency is given here. Activity calls are given as the source filed them. Calls follow the shape of the dose curve; as a rule, active = well fitted activation curve with a large enough effect; inconclusive = small, poorly fitted or top-dose-only effect, or effect the other way; inactive = flat fitted curve, though single readings scatter.

Each molecule was assayed against Pyruvate kinase PKLR (Homo sapiens) (UniProt P30613) (assay: Secondary assay for Activators of Human Reticulocyte Pyruvate Kinase). Conditions: purified hPK-R, LDH-coupled NADH fluorescence kinetic; series mostly up to 57.5 µM.
Pyruvate kinase PKLR (Homo sapiens), sequence (P30613 whole entry, looked up): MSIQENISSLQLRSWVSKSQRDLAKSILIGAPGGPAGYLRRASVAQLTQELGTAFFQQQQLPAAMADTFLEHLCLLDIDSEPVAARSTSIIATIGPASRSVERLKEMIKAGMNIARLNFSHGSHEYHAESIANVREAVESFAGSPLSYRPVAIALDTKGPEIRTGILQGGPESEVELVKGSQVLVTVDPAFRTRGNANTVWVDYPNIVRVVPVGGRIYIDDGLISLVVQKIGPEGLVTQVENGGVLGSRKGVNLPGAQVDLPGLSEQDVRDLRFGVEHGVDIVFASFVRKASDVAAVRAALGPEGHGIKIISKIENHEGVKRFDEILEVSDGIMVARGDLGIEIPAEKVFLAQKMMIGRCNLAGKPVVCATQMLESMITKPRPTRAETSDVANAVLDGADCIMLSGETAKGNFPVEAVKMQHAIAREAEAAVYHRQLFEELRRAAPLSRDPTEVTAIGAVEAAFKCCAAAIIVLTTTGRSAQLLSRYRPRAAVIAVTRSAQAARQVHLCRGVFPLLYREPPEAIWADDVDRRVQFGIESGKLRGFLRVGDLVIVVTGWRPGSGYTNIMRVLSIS
Text: Confirmatory assay NIH Chemical Genomics Center [NCGC] Wael M. Rabeh, Lyudmila Nedyalkova and Hee-Wan Park [Structural Genomics Consortium, 100 College St. Toronto, Ontario, Canada] NCGC Assay Overview: Human pyruvate kinase reticulocyte (hPK-R) enzyme was supplied as a highly purified (>95% pure) preparation from Structural Genomics Consortium in Toronto (Ontario, Canada) and a secondary assay was used to evaluate compounds. This assay couples the formation of pyruvate from hPK-R using lactate dehydrogenase (LDH) and NADH. The depletion of NADH is followed in a fluorescent-based kinetic assay that follows the formation of pyruvate to lactate, as catalyzed LDH. Pyruvate kinase substrates, PEP and ADP, were present in the assay at 0.1 mM and 4 mM respectively. In this kinetic assay initial rates were determined by following the fluorescence of NADH depletion.
NCGC Assay Protocol Summary: Three uL of substrate mix (final concentration, 50 mM Tris-Cl pH 8.0, 200 mM KCl, 15 mM MgCl2, 0.1 mM PEP, 4.0 mM ADP, and 0.2 mM NADH) was dispensed into black-solid 1536 well plates. 23 nL of compounds were delivered by a pin tool and 1 uL of enzyme mix (final concentrations, 10 nM hPK-R and 1 uM of LDH) was added. Plates were immediately placed in ViewLux (Perkin Elmer) and NADH fluorescence was determined at 30 second exposure intervals for between 3 and 6 minutes. Data were normalized to the uninhibited and EC100 activation using known activators such as fructose-bis-phosphate.

| Structure (SMILES) | Potency |
| --- | --- |
| COc1ccc(Cn2ncc3c4sc(C)cc4n(C)c3c2=O)cc1 | 631 nM (active) |
| CCCCCn1ncc2c3sc(C)cc3n(C)c2c1=O | inactive |
| O=C(c1ccc2c(c1)OCCO2)N1CCN(S(=O)(=O)c2c(F)cccc2F)CC1 | inactive |
| O=C(c1c(F)cccc1F)N1CCN(S(=O)(=O)c2ccc3c(c2)OCCO3)CC1 | inactive |
| COc1ccc(S(=O)(=O)N2CCN(S(=O)(=O)c3ccc(OC)cc3)CC2)cc1 | inactive |
| O=S(=O)(c1ccc2ccccc2c1)N1CCN(S(=O)(=O)c2c(F)cccc2F)CC1 | inactive |
| O=S(=O)(c1cccc(F)c1)N1CCN(S(=O)(=O)c2ccc3c(c2)OCCO3)CC1 | inactive |
| O=S(=O)(c1ccc2c(c1)OCCO2)N1CCN(S(=O)(=O)c2ccc3c(c2)OCCO3)CC1 | inactive |
| Cn1c2cc(C=O)sc2c2cnn(Cc3ccccc3F)c(=O)c21 | 398 nM (active) |
| CSc1cc2c(s1)c1cnn(Cc3ccccc3F)c(=O)c1n2C | 708 nM (active) |
| Cc1cc2c(s1)c1cnn(Cc3c(F)c(F)cc(F)c3F)c(=O)c1n2C | inactive |
| CC(=O)c1cc2c(s1)c1cnn(Cc3ccccc3F)c(=O)c1n2C | 631 nM (active) |
| O=S(=O)(c1ccc2c(c1)OCCO2)N1CCN(S(=O)(=O)c2c(F)ccc(O)c2F)CC1 | inactive |
| O=S(=O)(c1ccc2c(c1)OCO2)N1CCN(S(=O)(=O)c2c(F)cccc2F)CC1 | inactive |
| Cn1c2cc(C#N)sc2c2cnn(Cc3ccccc3F)c(=O)c21 | inactive |
| C[C@H]1CN(S(=O)(=O)c2c(F)cccc2F)CCN1S(=O)(=O)c1ccc2c(c1)OCCO2 | inactive |
| CCc1cc2c(s1)c1cnn(Cc3ccccc3F)c(=O)c1n2C | 5620 nM (active) |
| CC(C)c1cc2c(s1)c1cnn(Cc3ccccc3F)c(=O)c1n2C | 4470 nM (active) |
| C[C@H]1CN(S(=O)(=O)c2ccc3c(c2)OCCO3)CCN1S(=O)(=O)c1c(F)cccc1F | inactive |
| O=S(=O)(c1ccc2c(c1)OCCO2)N1CCN(S(=O)(=O)c2c(F)cccc2F)CC1 | inactive |
| O=S(=O)(NC1CCC(NS(=O)(=O)c2c(F)cccc2F)CC1)c1ccc2c(c1)OCCO2 (stereo unspecified) | inactive |
| Cn1c2ccsc2c2cnn(Cc3ccccc3F)c(=O)c21 | 14100 nM (active) |
| O=S(=O)(c1c(F)cccc1F)N1CCN(S(=O)(=O)c2c(F)cccc2F)CC1 | inactive |
| C[C@@H]1CN(S(=O)(=O)c2ccc3c(c2)OCCO3)CCN1S(=O)(=O)c1c(F)cccc1F | inactive |
| Cn1c2cc(S(C)=O)sc2c2cnn(Cc3ccccc3F)c(=O)c21 (stereo unspecified) | 1120 nM (active) |
| O=S(=O)(c1ccc(Cl)cc1)N1CCN(S(=O)(=O)c2ccc3c(c2)OCCO3)CC1 | inactive |
